tim23-1 inh – growth inhibitors of tim23-1 mutant yeast. inhibition, % at 20 µM. S. cerevisiae tim23-1 growth, BacTiter-Glo luminescence, 24 h. actives 1.3% (n = 330,000);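 active = growth inhibition of the mutant yeast at or above 50%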;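 also: temperature-sensitive mutant grown at 25 °C; plate controls were DMSO-treated mutant yeast for no effect and medium wells lacking yeast for full effect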
NLRP3 yeast inh – inhibitors of NALP3 inflammasome in yeast; Yeast reconstituted NLRP3/ASC/caspase-1, beta-gal luminescence, 24 h; AID 2825; actives 0.39% (n = 330,000); inhibition, % at 10 µM;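 active = inhibition of 50% or more; inactive = inhibition below 50%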;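 also: plate controls were induced DMSO wells for no effect and uninduced yeast grown without galactose for full effect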
tim10-1 inh – inhibits growth of tim10-1 mutant yeast | S. cerevisiae tim10-1 ts strain growth, BacTiter-Glo, 24 h | inhibition, % at 20 µM | actives 2.2% (n = 330,000);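 active = inhibition of at least 40%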;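 also: mutant grown at 25 °C; 0% = DMSO wells with yeast and 100% = wells holding no yeast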
PfHsp90 yeast 2 – inhibits growth of yeast expressing Plasmodium falciparum Hsp90; inhibition, % at 9.4 µM; S. cerevisiae expressing PfHsp90, BacTiter-Glo ATP, 48 h; yeast lacking PDR1 and PDR3 efflux regulators; actives 0.32% (n = 310,000);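 active = every replicate shows inhibition above about 80%, whatever the replicate mean, limit read from the data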;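 also: 0% = DMSO neutral controls and 100% = 20 µM radicicol positive controls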
TIM10 inh – TIM10 yeast growth inhibition; S. cerevisiae TIM10 strain growth, BacTiter-Glo luminescence, 24 h; inhibition, % at 10 µM; actives 1.4% (n = 330,000); AID 463195;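 active = inhibition of 40% or more at the single tested concentration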;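 also: wild-type TIM10 isogenic control strain grown at permissive 25 °C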
NALP1 inh – blocks the NALP1 inflammasome reconstituted in yeast; S. cerevisiae NALP1/ASC/caspase-1 growth, X-gal OD620, 72 h; inhibition, % at 10 µM; actives 0.61% (n = 280,000); in the data active = inhibition mostly above about 24%, no sharp cut-off; inactive = mostly below about 32%
tim10-1 confirm – tim10-1 yeast growth inhibition, confirmed. S. cerevisiae tim10-1 ts strain growth, BacTiter-Glo, 24 h. inhibition, % at 20 µM. actives 56% (n = 7,400). shares compounds with tim10-1 inh;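 active = inhibition of yeast growth at or above a set limit in either of two repeat tests at 20 µM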;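 also: tim10-1 mutant grown at permissive 25 °C to find synthetic lethal compounds; 0% = DMSO yeast wells and 100% = medium wells without yeast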
tim10 confirm – confirmation of TIM10 yeast growth inhibitors; shares compounds with TIM10 inh; S. cerevisiae tim10 strain growth, BacTiter-Glo luminescence, 24 h; inhibition, % at 10 µM; actives 63% (n = 4,600);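 active = inhibition of yeast growth at or above a set limit in either of two replicates at 10 µM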;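 also: this counterscreen used the strain with wild-type TIM10; 0% = yeast with DMSO and 100% = medium wells lacking yeast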
* marks the source's active call; other numbers are inactive results. Rows were chosen to be rich in hits. Some 4.1% of all compounds tested hit in one or more screens of this group.

What do the screens show for `N/C(=N\[N+](=O)[O-])N1CCN(C(=O)c2ccccn2)CC1`?
tim23-1 inh: -8; NLRP3 yeast inh: 6; tim10-1 inh: 16; PfHsp90 yeast 2: -13; TIM10 inh: -4; NALP1 inh: 16

What do the screens show for `Clc1ccc2[nH]c3c(c2c1)CCNC3`?
tim23-1 inh: 11; NLRP3 yeast inh: 21; tim10-1 inh: -2; PfHsp90 yeast 2: -1; TIM10 inh: 6; NALP1 inh: -4

How did COc1ccc2nc(NC(=O)CCc3nc(C4=CCN(C)CC4)no3)sc2c1 do in these assays?
tim23-1 inh: 12; NLRP3 yeast inh: 1; tim10-1 inh: 43*; PfHsp90 yeast 2: -7; TIM10 inh: -1; NALP1 inh: -6; tim10-1 confirm: 13

What do the screens show for `COC(=O)[C@@H]1C[C@]2(C(=O)O)c3ccccc3N(OOSc3ccccc3)[C@@H]2N1C(=O)OC`?
tim23-1 inh: -6; NLRP3 yeast inh: 9; tim10-1 inh: -6; PfHsp90 yeast 2: 2; TIM10 inh: 2

Results for CCCCCCn1c(O)c(/C=N/N2CCCCCC2)c(=O)[nH]c1=O ?
tim23-1 inh: 3; NLRP3 yeast inh: 10; tim10-1 inh: 8; PfHsp90 yeast 2: 11; TIM10 inh: 6; NALP1 inh: 4

What do the screens show for `N[C@@H](Cc1c[nH]c2ccccc12)c1nnc(SCc2ccc(Cl)cc2)o1`?
tim23-1 inh: 13; NLRP3 yeast inh: 6; tim10-1 inh: 39; TIM10 inh: 41*; NALP1 inh: 13; tim10 confirm: 40*

How did O=c1[nH]c(=S)[nH]c(O)c1/C=N/N1CCOCC1 do in these assays?
tim23-1 inh: 4; NLRP3 yeast inh: 10; tim10-1 inh: -13; PfHsp90 yeast 2: -12; TIM10 inh: -17; NALP1 inh: -3

What do the screens show for `CCOC(=O)C1CCCN(c2ccc([N+](=O)[O-])c3nonc23)C1` (stereo not given)?
PfHsp90 yeast 2: 2; NALP1 inh: 0

How did CC(=O)OC[C@]12CCC(C)=C[C@H]1O[C@@H]1[C@H](O)[C@@H](OC(C)=O)[C@@]2(C)[C@]12CO2 do in these assays?
tim23-1 inh: 26; NLRP3 yeast inh: 19; tim10-1 inh: 54*; TIM10 inh: 26; NALP1 inh: -7; tim10-1 confirm: 49*

Results for NC(=O)c1ccc(OCCC(O)N2CC=C(c3ccc(F)cc3)CC2)cc1 (stereo not given) ?
tim23-1 inh: -49; NLRP3 yeast inh: 15; tim10-1 inh: -20; PfHsp90 yeast 2: -2; TIM10 inh: -12

Results for C=C(C)[C@@H]1C2C(=O)O[C@H]1[C@H]1OC(=O)[C@@]34OC3C[C@]2(O)[C@@]14C (stereo not given in full) ?
tim23-1 inh: 0; NLRP3 yeast inh: 15; tim10-1 inh: -17; PfHsp90 yeast 2: 5; TIM10 inh: 10

What do the screens show for `Cc1ccc(C)c(NC(=O)CCNC(=O)N2C[C@H]3C[C@@H](C2)c2cccc(=O)n2C3)c1`?
tim23-1 inh: -14; NLRP3 yeast inh: 3; tim10-1 inh: 10; PfHsp90 yeast 2: 15; TIM10 inh: -1; NALP1 inh: 15

How did CCN(CC)c1ccc(N=Cc2c(O)n(-c3ccccc3)c(=O)[nH]c2=O)cc1 do in these assays?
tim23-1 inh: 20; NLRP3 yeast inh: 11; tim10-1 inh: 27; PfHsp90 yeast 2: -1; TIM10 inh: 41*; tim10 confirm: 19

Results for c1ccc2c3c(ccc2c1)OCC1CONC31 (stereo not given) ?
tim23-1 inh: 3; NLRP3 yeast inh: 3; tim10-1 inh: -7; TIM10 inh: -7; NALP1 inh: 9

What do the screens show for `Clc1ccccc1C1=NCc2nncn2-c2sc(Br)cc21`?
tim23-1 inh: 13; NLRP3 yeast inh: 21; tim10-1 inh: 2; TIM10 inh: 5

How did Cc1ccnc(NC(=O)CCCc2ccc(N(CCCl)CCCl)cc2)n1 do in these assays?
PfHsp90 yeast 2: 2

Source: PubChem
